Measured values taken from ChEMBL document CHEMBL2218924, “A broad activity screen in support of a chemogenomic map for kinase signalling research and drug discovery” (Biochem J, 2013).

target: Mitogen-activated protein kinase 8 (Homo sapiens) (UniProt P45983); conditions: at 1 µM
Sequence (P45983 whole entry): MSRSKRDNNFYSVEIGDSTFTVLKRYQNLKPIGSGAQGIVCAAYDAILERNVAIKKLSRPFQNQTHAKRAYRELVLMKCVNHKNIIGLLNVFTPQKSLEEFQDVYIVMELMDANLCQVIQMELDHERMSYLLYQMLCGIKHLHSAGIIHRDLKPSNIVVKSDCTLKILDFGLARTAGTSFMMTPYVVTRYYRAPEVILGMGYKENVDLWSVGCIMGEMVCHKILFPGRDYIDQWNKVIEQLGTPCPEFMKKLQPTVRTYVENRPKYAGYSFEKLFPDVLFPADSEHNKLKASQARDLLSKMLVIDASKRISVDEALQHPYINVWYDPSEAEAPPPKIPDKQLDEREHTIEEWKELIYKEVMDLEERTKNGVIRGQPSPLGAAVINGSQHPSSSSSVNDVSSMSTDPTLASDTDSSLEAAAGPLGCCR

Point of comparison: `CC#CC(=O)Nc1cc2c(Nc3ccc(F)c(Cl)c3)ncnc2cn1`, residual activity 96%. Against it:
- Cn1cc(/C=C2\C(=O)Nc3ccc(S(N)(=O)=O)cc32)c2ccccc21 — higher, 109%
- COc1cc2ncnc(Nc3ccc(Oc4ccccc4)cc3)c2cc1OC — higher, 106%
- O=c1cc(-c2cccc3c2Sc2ccccc2S3)oc(N2CCOCC2)c1 — higher, 108%
- Oc1ccc(-c2nc(-c3ccc(F)cc3)c(-c3ccncc3)[nH]2)cc1 — higher, 99%
- O=C1c2ccccc2-[n+]2ccc3c([nH]c4ccccc43)c21 — higher, 97%
- Nc1nc(Nc2ccc(S(N)(=O)=O)cc2)nn1C(=S)Nc1c(F)cccc1F — lower, 88%
- N#C/C(=C(\N)Sc1ccc(N)cc1)c1ccccc1C(F)(F)F — lower, 95%
- CN(C)CCCn1cc(C2=C(c3c[nH]c4ccccc34)C(=O)NC2=O)c2ccccc21 — higher, 111%
- CC(=O)c1ccc(N2CCOCC2)cc1O — higher, 104%
- CO[C@@H]1[C@H](N(C)C(=O)c2ccccc2)C[C@H]2O[C@]1(C)n1c3ccccc3c3c4c(c5c6ccccc6n2c5c31)C(=O)NC4 — lower, 92%
- O=C(Nc1cccc(Nc2nccc(Nc3cccc(C(F)(F)F)c3)n2)c1)C1CC1 — higher, 109%
- CC(=O)O/N=C1\C(=C2\C(=O)Nc3cc(Br)ccc32)Nc2ccccc21 — higher, 98%
- Cn1cnc2cc3c(Nc4cccc(Br)c4)ncnc3cc21 — higher, 98%
- CCC(=O)Nc1ccc2ncnc(Nc3cccc(Br)c3)c2c1 — lower, 94%
- O=c1c2ccccc2[nH]c(=S)n1CCN1CCC(=C(c2ccc(F)cc2)c2ccc(F)cc2)CC1 — higher, 104%
- CC[n+]1c(/C=C/N(C)c2ccccc2)n(-c2ccccc2)c2ccc(-c3nc4ccccc4s3)cc21 — higher, 119%
- O=Nc1c(-c2c(O)[nH]c3ccccc23)[nH]c2ccccc12 — lower, 63%
- O=[N+]([O-])c1ccc(-c2nc(-c3ccc(F)cc3)c(-c3ccncc3)[nH]2)cc1 — higher, 102%
- O=C(O)c1ccc2c3c1cccc3c(=O)n1c3ccccc3nc21 — higher, 105%
- CCN(CC)C(=O)c1ccc(Nc2nc(OCC3CCCCC3)c3nc[nH]c3n2)cc1 — lower, 44%
- O=C1Nc2ccc(Br)cc2/C1=C\c1cc2c([nH]1)CCCC2 — higher, 114%
- Cc1cc(Nc2nc(-c3ccccc3)nc3ccccc23)n[nH]1 — lower, 94%
- Oc1ccc(Nc2nc(-c3ccc(Cl)cc3)cs2)cc1 — higher, 106%
- Cc1cncc2cccc(S(=O)(=O)N3CCCN(C(=O)CN)C[C@H]3C)c12 — lower, 95%
- c1ccc2c(-c3ccncc3)c[nH]c2c1 — higher, 97%

target: Mitogen-activated protein kinase 8 (Homo sapiens) (UniProt P45983); conditions: at 10 µM

Point of comparison: `N#CC(C#N)=C(N)/C(C#N)=C/c1ccc(O)cc1`, residual activity 83%. Against it:
- Cn1cc(/C=C2\C(=O)Nc3ccc(S(N)(=O)=O)cc32)c2ccccc21 — higher, 95%
- COc1cc2ncnc(Nc3ccc(Oc4ccccc4)cc3)c2cc1OC — higher, 110%
- O=c1cc(-c2cccc3c2Sc2ccccc2S3)oc(N2CCOCC2)c1 — higher, 97%
- Oc1ccc(-c2nc(-c3ccc(F)cc3)c(-c3ccncc3)[nH]2)cc1 — lower, 79%
- O=C1c2ccccc2-[n+]2ccc3c([nH]c4ccccc43)c21 — higher, 87%
- Nc1nc(Nc2ccc(S(N)(=O)=O)cc2)nn1C(=S)Nc1c(F)cccc1F — higher, 84%
- N#C/C(=C(\N)Sc1ccc(N)cc1)c1ccccc1C(F)(F)F — higher, 100%
- CC(=O)c1ccc(N2CCOCC2)cc1O — lower, 80%
- CO[C@@H]1[C@H](N(C)C(=O)c2ccccc2)C[C@H]2O[C@]1(C)n1c3ccccc3c3c4c(c5c6ccccc6n2c5c31)C(=O)NC4 — lower, 67%
- O=C(Nc1cccc(Nc2nccc(Nc3cccc(C(F)(F)F)c3)n2)c1)C1CC1 — lower, 61%
- CC(=O)O/N=C1\C(=C2\C(=O)Nc3cc(Br)ccc32)Nc2ccccc21 — higher, 94%
- Cn1cnc2cc3c(Nc4cccc(Br)c4)ncnc3cc21 — lower, 77%
- CCC(=O)Nc1ccc2ncnc(Nc3cccc(Br)c3)c2c1 — lower, 76%
- O=c1c2ccccc2[nH]c(=S)n1CCN1CCC(=C(c2ccc(F)cc2)c2ccc(F)cc2)CC1 — the same, 83%
- CC[n+]1c(/C=C/N(C)c2ccccc2)n(-c2ccccc2)c2ccc(-c3nc4ccccc4s3)cc21 — higher, 95%
- O=Nc1c(-c2c(O)[nH]c3ccccc23)[nH]c2ccccc12 — lower, 70%
- CC#CC(=O)Nc1cc2c(Nc3ccc(F)c(Cl)c3)ncnc2cn1 — lower, 72%
- O=[N+]([O-])c1ccc(-c2nc(-c3ccc(F)cc3)c(-c3ccncc3)[nH]2)cc1 — higher, 98%
- Cc1cc2ncc(-c3ccccc3)nc2cc1C — higher, 99%
- O=C(O)c1ccc2c3c1cccc3c(=O)n1c3ccccc3nc21 — lower, 79%
- Cc1cccc(-c2[nH]c(C(C)(C)C)nc2-c2ccc3c(c2)OCO3)n1 — higher, 97%
- CCN(CC)C(=O)c1ccc(Nc2nc(OCC3CCCCC3)c3nc[nH]c3n2)cc1 — lower, -11%
- O=C1Nc2ccc(Br)cc2/C1=C\c1cc2c([nH]1)CCCC2 — higher, 114%
- Cc1cc(Nc2nc(-c3ccccc3)nc3ccccc23)n[nH]1 — lower, 71%
- Oc1ccc(Nc2nc(-c3ccc(Cl)cc3)cs2)cc1 — higher, 101%
- Cc1cncc2cccc(S(=O)(=O)N3CCCN(C(=O)CN)C[C@H]3C)c12 — lower, 82%
- c1ccc2c(-c3ccncc3)c[nH]c2c1 — lower, 78%
